This passage reports outcome and AC50 results from PubChem BioAssay (EPA / NIEHS).

Where a structure was tested more than once in an assay, its records may differ in their call. The source made the active and inactive calls. Rule for the calls: active = hit-call score of the fitted dose curve at least 0.9, where 1 is the maximum; inactive = score below 0.9.

The test can be described thus: ATG_TGFb_CIS: Attagene CIS-FACTORIAL HepG2 Assay for human Transforming Growth Factor (TGF) (AID 2282967). The note with it: HepG2 Attagene CIS TGFb reporter, mRNA transcription; actives raise or lower the signal. On the procedure:
ATG_CIS is a cell-based, multiplexed-readout assay that uses HepG2, a human liver cell line, with measurements taken at 24 hours after chemical dosing in a 24-well plate.ATG_TGFb_CIS is one of 52 assay component(s) measured or calculated from the ATG_CIS assay. It is designed to make measurements of mRNA induction, a form of inducible reporter, as detected with fluorescence intensity signals by Reverse transcription polymerase chain reaction (RT-PCR) and Capillary electrophoresis technology.Data from the assay component ATG_TGFb_CIS was analyzed into 1 assay endpoint. This assay endpoint, ATG_TGFb_CIS, was analyzed with bidirectional fitting relative to DMSO as the negative control and baseline of activity. Using a type of inducible reporter, measures of mRNA for gain or loss-of-signal activity can be used to understand the reporter gene at the transcription factor-level as they relate to the gene TGFB1. Furthermore, this assay endpoint can be referred to as a primary readout, because this assay has produced multiple assay endpoints where this one serves a reporter gene function. To generalize the intended target to other relatable targets, this assay endpoint is annotated to the growth factor intended target family, where the subfamily is transforming growth factor beta.
Human liver HepG2 cells are transiently transfected with multiple reporter transcription units (MRTUs) in 6-well plates using FuGene 6 reagent (Roche; 3 ml FuGene/1 mg DNA). The MRTU constructs are regulated by a cis-regulating element (promoter). […] A major difference between the CIS and TRANS system is that in CIS activities of endogenous TFs are measured, whereas the TRANS assay evaluates changes in activities of exogenous, chimeric NR-Gal4 proteins. […] At the end of 24 hour incubation, total RNA was isolated using TriZol reagent (Invitrogen). The isolated RNA is then reverse-transcribed using oligo(dT) primer and Mo-MLV reverse transcriptase (Invitrogen) with DNAse I (Ambion) treatment for 30 min. The one-tenth of the produced cDNA was amplified by PCR using Taq DNA polymerase (Invitrogen) and two reporter sequence-specific primers. The PCR products were fluorescently labeled by primer extension with 6-arboxyfluorescein (6-FAM) 5'-labeled reporter sequence-specific primer (2 min at 95 C, 20 s at 68 C and 10 min at 72 C) and these products were digested with 5U of HpaI (New England Biolabs) for 2h at 37 C. The fragments were purified using Qiaquick PCR columns (Qiagen), analyzed on an ABI 3130xL genetic analyzer (Applied Biosystems) with peak positions identified by using a set of X-rhodamine (ROX)-labeled MapMarker1000 molecular weight standards (BioVentures). The raw capillary electrophoresis data was processed using Attagraph software (Attagene).
Turning to `CCCOC(=O)c1ccc(C(=O)OCCC)nc1`, the compound was classed as inactive.
Turning to `CC(C)CCCCCCc1ccc(O)cc1`, the call was inactive.
Same read-out and setting: with `O=C(O)C1(C(=O)Nc2ccc(Cl)cc2Cl)CC1` the entry was “inactive”; with `O=C(c1ccc(O)cc1O)c1ccc(O)cc1O`, “inactive”.
For `CC1(C)C(C=C(Cl)Cl)C1C(=O)OCc1cccc(Oc2ccccc2)c1` (stereo not given), the compound was classed as inactive.
Take `O=C(Nc1ccc([N+](=O)[O-])cc1Cl)c1cc(Cl)ccc1O`: the outcome was inactive.
For `C[C@]12CC[C@@H]3c4ccc(O)cc4C[C@@H](CCCCCCCCCS(=O)CCCC(F)(F)C(F)(F)F)[C@H]3[C@@H]1CC[C@@H]2O` (stereo not given in full), the compound was classed as inactive.
`CC(=O)S[C@@H]1CC2=CC(=O)CC[C@]2(C)[C@H]2CC[C@@]3(C)[C@@H](CC[C@@]34CCC(=O)O4)[C@H]12`: the result was inactive.
As for `c1ccc(Nc2ccccc2)cc1`, the result was inactive.
Same read-out and setting: with `CCCCCCC(C)OC(=O)COc1nc(F)c(Cl)c(N)c1Cl` (stereo not given) the entry was “inactive”; with `C#C[C@]1(O)CC[C@H]2[C@@H]3CCC4=CC(=O)CC[C@@H]4[C@H]3CC[C@@]21CC`, “inactive”.
Broadly, the AC50 is the midpoint of the concentration-response curve, whichever way the signal moves. Regarding `N#CSCSc1nc2ccccc2s1`, the AC50 is 1.52 µM (active) and the compound was called inactive.
For the compound `C[C@]12C[C@H](O)[C@H]3[C@@H](CCC4=CC(=O)CC[C@@]43C)[C@@H]1CC[C@@H]2C(=O)CO`, the outcome was inactive.
In the case of `OB(O)O`, the result was inactive.
As to `CCCOC(=O)NCCCN(C)C`, the call was inactive.
Take `CC(C)(c1ccc(O)cc1)c1ccc(O)cc1`: the call was inactive and the concentration at half-maximal activity (AC50) is 43.6 µM (active).
With `COC(=O)c1cccc(C)c1S(=O)(=O)NC(=O)Nc1nc(OCC(F)(F)F)nc(N(C)C)n1`, the compound was classed as inactive.
The same measure, in the same setting: with `COC(=O)CSc1cc(N=c2sc(=O)n3n2CCCC3)c(F)cc1Cl` the entry was “inactive”; with `CCCCC(CC)COC(=O)c1ccccc1C(=O)O` (stereo not given), “inactive”.
Consider `CCCN(CCC)C(=O)SCC`, for which the result was inactive.
Same read-out and setting: with `CCN(CC)C(=O)c1cccc(C)c1` the entry was “inactive”.
Regarding `N[C@@H](Cc1cc(I)c(Oc2ccc(O)c(I)c2)c(I)c1)C(=O)O`, the result was inactive.
Still for that read-out and setting: with `CCOC(=O)C(C)Oc1ccc(Oc2nc3ccc(Cl)cc3o2)cc1` (stereo not given) the entry was “inactive”; with `CCOC(=O)C(C)Oc1ccc(Oc2cnc3cc(Cl)ccc3n2)cc1` (stereo not given), “inactive”.
Take `CCCCCOC(=O)COc1cc(N2C(=O)C3=C(CCCC3)C2=O)c(F)cc1Cl`: the result was inactive.
As for `CCCN(CCC)c1c([N+](=O)[O-])cc(C(F)(F)F)c(N)c1[N+](=O)[O-]`, the compound was called inactive.
Still for that read-out and setting: with `c1ccc2[nH]c(-c3cscn3)nc2c1` the entry was “inactive”.
With `CCNc1nc(N)nc(Cl)n1`, the call was inactive.
Same read-out and setting: with `CCCCOC(=O)C(C)Oc1ccc(Oc2ccc(C(F)(F)F)cn2)cc1` (stereo not given) the entry was “inactive”.
As to `Cc1nn(C)c(Oc2ccccc2)c1C=NOCc1ccc(C(=O)OC(C)(C)C)cc1`, the half-maximal activity concentration (AC50) was 3.15 µM (active).
Regarding `COC(=O)c1ccc(I)cc1S(=O)(=O)NC(=O)Nc1nc(C)nc(OC)n1`, the call was inactive.
For the compound `COC(=O)c1ccccc1C(=O)O`, the compound was called inactive.
As for `O=C(c1ccccc1)C1CCCCC1`, the compound was classed as inactive.
The same measure, in the same setting: with `CCCCOCCOCCOCc1cc2c(cc1CCC)OCO2` the entry was “inactive”; with `CC(=O)[C@H]1CC[C@H]2[C@@H]3CCC4=CC(=O)CC[C@]4(C)[C@H]3CC[C@]12C`, “inactive”; with `O=C(O)c1ccccc1`, “inactive”.
On to `CC(C)(C)[C@@H](O)[C@@H](Cc1ccc(Cl)cc1)n1cncn1`, for which the call was inactive.
For the compound `COC(=O)c1ccccc1S(=O)(=O)NC(=O)Nc1nc(OC(F)F)cc(OC(F)F)n1`, the result was inactive.
